Among the test systems are NCI-H23 lung; NCI-H322M lung; HOP-62 NSCLC; NCI-H460 lung; HOP-92 NSCLC; NCI-H522 lung; A549/ATCC NSCLC; 786-0 renal; COLO 205 colon; DU-145 prostate; K-562 leukemia; MALME-3M melanoma; MDA-MB-231 breast; RXF 393 renal; SF-268 CNS; SF-295 CNS; SF-539 CNS; UACC-257 melanoma; M14 melanoma.
Common to all, as to assay: NCI-60 one-dose screen, 48 h (100 = growth as untreated, 0 = no growth, -100 = all killed)
Conditions in all cases: 10 µM unless noted

Compounds without any hit were thinned out: in the full panel of roughly 83,000, 20% have a hit.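 Cells were grown in 96-well plates and exposed to the test compound at a single concentration for 48 hours; results are reported as percent growth, with values below 10 considered active.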 Unmarked numbers belong to inactive results. Activity calls are given as the source filed them.

Consider `NCCCNc1nc2ccccc2c2c(=O)c3cc(OC(F)(F)F)ccc3sc12`, for which the growth in the assay on NCI-H23 lung is 48.3%; in the assay on NCI-H322M lung, 49.1%; with HOP-62 NSCLC, 51.6%; in the assay with NCI-H460 lung, -76.6% (active); in the assay with HOP-92 NSCLC it was 17.3%; in the assay on NCI-H522 lung it was -14.4% (active). Also, the growth in the assay with A549/ATCC NSCLC is -43.3% (active); in the assay on 786-0 renal, 57.5%; in the assay on COLO 205 colon it was -52.7% (active); in the assay with DU-145 prostate it was -10.7% (active); in the assay on K-562 leukemia it was -34.7% (active); with MALME-3M melanoma it was 80.9%. Besides, the growth in the assay on MDA-MB-231 breast was -43.2% (active); with RXF 393 renal, 60.7%; in the assay on SF-268 CNS, 51%; with SF-295 CNS, 33.4%; with SF-539 CNS, -72% (active); in the assay on UACC-257 melanoma it was 104%. Moreover, in the assay with M14 melanoma, the growth was -26.4% (active).
Take `CCc1ccccc1-n1c(N)c(C#N)c(-c2ccc(Cl)cc2)c(C#N)c1=O`: the growth in the assay on NCI-H23 lung is 107%; in the assay with NCI-H322M lung, 140%; in the assay on HOP-62 NSCLC, 101%; in the assay with NCI-H460 lung, 111%; in the assay with HOP-92 NSCLC, 80%; with NCI-H522 lung, 94.2%. For the same molecule, the growth in the assay with A549/ATCC NSCLC is 117%; in the assay on 786-0 renal, 112%; in the assay on DU-145 prostate it was 110%; in the assay with K-562 leukemia, 114%; with MALME-3M melanoma, 173%; with MDA-MB-231 breast, 94.8%. Also, the growth is 113% in the assay on RXF 393 renal; 104% with SF-268 CNS; 99.3% with SF-295 CNS; 103% with SF-539 CNS; 125% in the assay on UACC-257 melanoma; 104% in the assay with M14 melanoma.
Turning to `COc1cccc(Cc2cc(-c3ccccc3)nn(CC(=O)c3ccccc3)c2=O)c1`, the growth was 74.2% with NCI-H23 lung; 94.1% in the assay on NCI-H322M lung; 60.4% in the assay on HOP-62 NSCLC; 37.8% in the assay on NCI-H460 lung; 46.9% in the assay on HOP-92 NSCLC; 72.4% with NCI-H522 lung. Besides, the growth with A549/ATCC NSCLC is 79.5%; with 786-0 renal, 55.8%; in the assay on COLO 205 colon it was 84.9%; in the assay with DU-145 prostate, 63.3%; in the assay with K-562 leukemia it was 22.5%; in the assay with MALME-3M melanoma, 97.1%. Moreover, the growth in the assay on RXF 393 renal was 60.1%; in the assay with SF-268 CNS, 54%; in the assay with SF-295 CNS, 68.1%; in the assay on SF-539 CNS, 49.9%; with UACC-257 melanoma it was 95%; with M14 melanoma it was 60.3%.
Consider `COc1cc(/C=C/C(=O)/C=C/c2cc(OC)c3c(c2OC)OCO3)c(OC)c2c1OCO2`, for which the growth is 33.2% with NCI-H23 lung; 56.8% with NCI-H322M lung; 72.8% in the assay with HOP-62 NSCLC; 23.5% with NCI-H460 lung; 74.1% in the assay with HOP-92 NSCLC; -15.5% (active) with NCI-H522 lung. The growth in the assay on A549/ATCC NSCLC is 55.1%; in the assay with 786-0 renal, 29%; in the assay with COLO 205 colon it was 13.3%; with DU-145 prostate it was 28.3%; in the assay with K-562 leukemia, 12.4%; in the assay on MALME-3M melanoma, 46.7%. In addition, the growth is 46% in the assay on MDA-MB-231 breast; 16.6% in the assay on RXF 393 renal; 48.7% in the assay with SF-268 CNS; 89.7% in the assay on SF-295 CNS; 29.4% in the assay with SF-539 CNS; 54.1% in the assay with UACC-257 melanoma. For the same molecule, the growth in the assay with M14 melanoma is 31.7%.
In the case of `COc1nc2ccc(C)cc2cc1-c1nc2c(cnn2-c2ccccc2)c(=O)[nH]1`, the growth is 80.5% with NCI-H23 lung; 95.9% with NCI-H322M lung; 70.9% in the assay with HOP-62 NSCLC; 80.3% with NCI-H460 lung; 78.9% with HOP-92 NSCLC; 56.5% with NCI-H522 lung. Also, the growth in the assay with A549/ATCC NSCLC was 84.3%; with 786-0 renal, 95.3%; with COLO 205 colon, 86.3%; in the assay with DU-145 prostate, 97.2%; in the assay with K-562 leukemia it was 34.8%; in the assay on MALME-3M melanoma, 126%. For the same molecule, the growth is 103% in the assay with MDA-MB-231 breast; 89.4% in the assay with RXF 393 renal; 93.8% with SF-268 CNS; 90.9% with SF-295 CNS; 99.9% in the assay on SF-539 CNS; 86.4% in the assay on UACC-257 melanoma. The growth in the assay with M14 melanoma was 71%.
For the molecule `C[C@]12CC[C@@H]3c4cc(OC(F)F)c(OS(N)(=O)=O)cc4CC[C@H]3[C@@H]1CC[C@@H]2O`, the growth in the assay with NCI-H23 lung is 24.5%; with NCI-H322M lung, 42.4%; with HOP-62 NSCLC it was 38.7%; with NCI-H460 lung it was 12.1%; with HOP-92 NSCLC, 58.6%; with NCI-H522 lung, 19.8%. Besides, the growth in the assay with A549/ATCC NSCLC is 29.5%; in the assay on 786-0 renal it was 42.3%; with COLO 205 colon, 12.4%; in the assay with DU-145 prostate, 9.26% (active); with K-562 leukemia, 12.3%; with MALME-3M melanoma, 26.4%. For the same molecule, the growth in the assay on MDA-MB-231 breast is 43.3%; in the assay on RXF 393 renal, -5.44% (active); in the assay with SF-268 CNS, 49.6%; in the assay with SF-295 CNS, 2.5% (active); with SF-539 CNS it was -3.28% (active); in the assay on UACC-257 melanoma, 67.4%. Moreover, the growth in the assay on M14 melanoma is 5.82% (active).
Take `COc1ccc2c(c1)c(-c1nn3cc(-c4cccs4)nc3s1)cn2C`: the growth is 82.5% in the assay on NCI-H23 lung; 55.8% with NCI-H322M lung; 85.6% in the assay on HOP-62 NSCLC; 68.7% in the assay with NCI-H460 lung; 44.7% with HOP-92 NSCLC; 63% with NCI-H522 lung. For the same molecule, the growth in the assay with A549/ATCC NSCLC is 81.1%; in the assay on 786-0 renal, 97.5%; with COLO 205 colon it was 64.5%; with DU-145 prostate, 89.7%; with K-562 leukemia, 51%; with MALME-3M melanoma, 72.1%. In addition, the growth in the assay with MDA-MB-231 breast is 54.1%; with RXF 393 renal it was 96.3%; in the assay on SF-268 CNS it was 80.3%; in the assay with SF-295 CNS, 66.9%; in the assay on SF-539 CNS it was 81.3%; in the assay with UACC-257 melanoma, 105%. In the assay with M14 melanoma, the growth is 71.6%.
As to `O=C(CCN1C(=O)/C(=C/c2ccc(O)cc2)SC1=S)Nc1ccc(Cl)cc1`, the growth was 91.3% in the assay on NCI-H23 lung; 82.6% with NCI-H322M lung; 84.8% in the assay with HOP-62 NSCLC; 102% in the assay with NCI-H460 lung; 85.9% in the assay on HOP-92 NSCLC; 19.9% in the assay on NCI-H522 lung. The growth with A549/ATCC NSCLC was 92.1%; in the assay on 786-0 renal it was 99.7%; with COLO 205 colon, 120%; in the assay on DU-145 prostate it was 108%; in the assay with K-562 leukemia it was 89.7%; in the assay with MALME-3M melanoma it was 89.9%. Moreover, the growth with MDA-MB-231 breast is 86.3%; in the assay on RXF 393 renal, 108%; in the assay with SF-268 CNS it was 90.9%; with SF-295 CNS, 92.9%; in the assay on SF-539 CNS, 96.1%; in the assay with UACC-257 melanoma, 101%. In addition, in the assay on M14 melanoma, the growth is 100%.
